Experimental findings from PubChem BioAssay (NCATS) are described below.

Where “and” joins values, the source holds several entries; their conditions need not be identical. Identical values can stand only once. Results filed as inconclusive are left out. Calls of active or inactive are those of the source. Calls follow the shape of the dose curve; as a rule, active = well fitted activation curve with a large enough effect in the signal ratio; inconclusive = small, poorly fitted or top-dose-only effect, or effect the other way, or a change in a side signal; inactive = flat fitted curve, though single readings scatter; the % refers to the signal ratio.
Potency is read from the fitted curve at half-maximal effect.

The test in a line: qHTS assay for small molecule agonists of the antioxidant response element (ARE) signaling pathway (AID 651741). As to activation: % of control where 0% means no effect. Conditions: HepG2 ARE-bla reporter, beta-lactamase FRET ratio, 16 h; series mostly up to 96 µM; activation: at the top concentration. The source says:
National Center for Advancing Translational Sciences [NCATS]
NIH Chemical Genomics Center [NCGC]
U.S. Environmental Protection Agency [EPA]
National Institutes of Environmental Health Sciences [NIEHS]
National Toxicology Program [NTP]
Oxidative stress has been implicated in the pathogenesis of a variety of diseases ranging from cancer to neurodegeneration. The antioxidant response element (ARE) signaling pathway plays an important role in the amelioration of oxidative stress. The CellSensor ARE-bla HepG2 cell line (Invitrogen) can be used for analyzing the Nrf2/antioxidant response signaling pathway. Nrf2 (NF-E2-related factor 2) and Nrf1 are transcription factors that bind to AREs and activate these genes. The CellSensor ARE-bla Hep G2 cell line contains a beta-lactamase reporter gene under control of the Antioxidant Response Element (ARE) stably integrated into HepG2 cells. The activation of the report gene under culture conditions can be detected by fluorescence intensity. This cell line can be used to screen chemicals in a 1536-well plate format and to identify agonists that induce oxidative stress.
The ARE-bla cells were dispensed at 2,000 cells/5 ul/well in 1536-well black wall/clear bottom plates using a Multidrop dispenser. After the assay plates were incubated at a 37 C/5% CO2 incubator for 5 hours, 23 nL of compounds dissolved in DMSO, positive controls or DMSO only was transferred to the assay plate by a pin tool. The plates were incubated at 37 C for 16 hours. After 1 uL of LiveBLAzer B/G FRET substrate was added using a Flying Reagent Dispenser, the plates were incubated at room temperature for 2 hours, and fluorescence intensity was measured by an Envision plate reader.
(In qHTS, concentration-response curves come from the screen itself.)
Turning to `Clc1ccc([C@@]2(Cn3cncn3)C[C@H](Br)CO2)c(Cl)c1`, the “activation” value is 11.2% (inactive).

Turning to `CC(c1ccc(O)cc1)(c1ccc(O)cc1)c1ccc(O)cc1`, the Potency is 12.2 µM (active).

For the compound `COP(=O)(OC)Oc1ccc([N+](=O)[O-])cc1`, the “activation” value was 3.51% (inactive). With `Cc1ccn2nc(S(=O)(=O)Nc3c(F)cccc3F)nc2n1`, the “activation” value is 7.09% (inactive).

`O=C(O)C1(O)c2ccccc2-c2ccc(Cl)cc21` (stereo not given): the Potency is 48.6 µM (active). With `CO`, the Potency was 42.2 µM (active).

On to `COC(=O)c1sccc1S(=O)(=O)NC(=O)Nc1nc(C)nc(OC)n1`, for which the “activation” value was 7.14% (inactive). The same measure, in the same setting: for `CC(=NC#N)N(C)Cc1ccc(Cl)nc1` the value was 5.98% (inactive).

For the compound `CC1(C(=O)Nc2ccc(O)c(Cl)c2Cl)CCCCC1`, the Potency is 30.6 µM (active). For `FC(F)(F)c1ccc(OCCCOc2c(Cl)cc(OCC=C(Cl)Cl)cc2Cl)nc1`, the Potency is 54.5 µM (active). On to `CCOP(=S)(OCC)SCC(=O)NC(C)C`, for which the “activation” value is 5.8% (inactive).

Consider `Clc1ccc(C(c2ccc(Cl)cc2)C(Cl)Cl)cc1`, for which the Potency is 66.8 µM (active) and 61.1 µM (active). On to `CC(Oc1cccc(Cl)c1)C(=O)O` (stereo not given), for which the “activation” value is 1.55% (inactive). `CCOc1cc(C(C)(C)C)ccc1C1COC(c2c(F)cccc2F)=N1` (stereo not given): the Potency was 12.2 µM (active).

In the case of `CCCCN(CC)c1c([N+](=O)[O-])cc(C(F)(F)F)cc1[N+](=O)[O-]`, the “activation” value is 3.17% (inactive). Same read-out and setting: for `CCC[CH2][Sn]([CH2]CCC)([CH2]CCC)[CH2]CCC` the value was 2.43% (inactive). On to `NS(=O)(=O)C(F)(F)C(F)(F)C(F)(F)C(F)(F)C(F)(F)C(F)(F)C(F)(F)C(F)(F)F`, for which the Potency was 68.6 µM (active).

Take `Cc1nn(-c2cc(NS(C)(=O)=O)c(Cl)cc2Cl)c(=O)n1C(F)F`: the “activation” value is -4.82% (inactive). In the case of `CCOP(N)(=O)Oc1ccc(SC)c(C)c1` (stereo not given), the “activation” value was 6.23% (inactive). As for `CCCCC(CC)C(=O)Cl` (stereo not given), the “activation” value is 6.65% (inactive).

Consider `CCOP(=O)(O)C(N)=O`, for which the “activation” value was 14.2% (inactive). For the compound `CCOC(=O)Nc1cccc(OC(=O)Nc2ccccc2)c1`, the Potency was 24.3 µM (active). The same measure, in the same setting: for `Cc1nn(C)c(Oc2ccccc2)c1/C=N/OCc1ccc(C(=O)OC(C)(C)C)cc1` the value was 0.154 µM (active). As to `Clc1ccc([C@]2(Cn3cncn3)C[C@H](Br)CO2)c(Cl)c1`, the “activation” value was 0.108% (inactive). As for `[O-][N+](=Nc1ccccc1)c1ccccc1`, the Potency was 37.6 µM (active). For `CCCCC(C#N)(Cn1cncn1)c1ccc(Cl)cc1` (stereo not given), the “activation” value was -3.67% (inactive).

Turning to `CCOP(=S)(OCC)SC(CCl)N1C(=O)c2ccccc2C1=O` (stereo not given), the Potency was 27.3 µM (active). The same measure, in the same setting: for `c1ccc(-c2ccc(-c3ccccc3)cc2)cc1` the value was 19.3 µM (active); for `O=C1c2ccccc2C(=O)C1C(=O)C(c1ccccc1)c1ccc(Cl)cc1` (stereo not given), 54.5 µM (active).

Consider `CNC(=O)/C=C(\C)OP(=O)(OC)OC`, for which the “activation” value was 6.92% (inactive). On the same count and under the same terms, then `Cc1nc(N(C)C)nc(OC(=O)N(C)C)c1C`, with -3.45% (inactive).

Take `C/C(=N\NC(=O)Nc1cc(F)cc(F)c1)c1ncccc1C(=O)O`: the Potency entry is “inactive”. As to `C=C1CC[C@H](O)C/C1=C/C=C1\CCC[C@]2(C)[C@@H]([C@H](C)CCCC(C)C)CC[C@@H]12`, the Potency was 23.7 µM (active).

For the compound `CCSCCSP(=O)(OC)OC`, the Potency was 54.5 µM (active). As to `O=C(O)[C@@H]1[C@H](C(=O)O)[C@@]2(Cl)C(Cl)=C(Cl)[C@]1(Cl)C2(Cl)Cl`, the “activation” value is 0.606% (inactive). On to `CC(C)N(C(=O)COc1nnc(C(F)(F)F)s1)c1ccc(F)cc1`, for which the Potency is 48.6 µM (active).

As for `CC1(C)CON(Cc2ccccc2Cl)C1=O`, the “activation” value is 6.29% (inactive).

Regarding `O=C(O)C(F)(F)C(F)(F)C(F)(F)C(F)(F)C(F)(F)C(F)(F)C(F)(F)C(F)(F)F`, the Potency is 24.3 µM (active). Take `CC(C)N(C(=O)CCl)c1ccccc1`: the Potency is 17.2 µM (active). As for `COc1nc(C)nc(NC(=O)NS(=O)(=O)c2ccccc2Cl)n1`, the “activation” value is -6.19% (inactive).
